Hits are enriched below; roughly 12% of the tested compounds scored in any of these assays.
JMJD2A Tudor – inhibitors of human JMJD2A Tudor domain; Potency, µM (titrated, usually from 114 µM), for the others: top-dose activity change, negative = inhibition, actives largely listed as inhibitors; O75164; AlphaScreen JMJD2A-Tudor / H3K4me3 peptide binding; 390,000 tested, 4.4% active; note: % is set by controls: 0 for no effect and ±100 for the full control effect; nearly all actives have a fitted effect of over 50% in size
Sfp inh – blocks B. subtilis Sfp PPTase activity; Q9F4F7; Biochemical Sfp PPTase activity, qHTS; Potency, µM, for the others: largest response in the series, negative = inhibition, hits mostly inhibitors; 310,000 tested, 3.5% active; AID 1490;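 note: the enzyme is Sfp with the accession as filed and its product quenches rhodamine fluorescence; 0% = enzyme reaction without inhibitor and -100% = no enzyme wells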
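Buffer: 50 mM Hepes-Na pH 7.6, 10 mM MgCl2, 0.01% Nonidet P-40, 0.01% BSA. Enzyme 15 nM, pre-exposed to compound 15 min; substrates then added and fluorescence change tracked over 30 min.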
PLK1 PBD block – inhibitors of human PLK1 polo-box domain binding; P53350; Plk1 PBD binding of FITC phosphopeptide, fluorescence polarization; Potency, µM, for the others: max response, negative = inhibition, actives largely listed as inhibitors; 360,000 tested, 2.8% active; AID 720504; note: series mostly up to about 57 µM; % is set by controls: 0 for no effect and ±100 for the full control effect; nearly all actives have a fitted effect of over 65% in size
Target sequence (P53350 whole entry, looked up, the tested form may be a part): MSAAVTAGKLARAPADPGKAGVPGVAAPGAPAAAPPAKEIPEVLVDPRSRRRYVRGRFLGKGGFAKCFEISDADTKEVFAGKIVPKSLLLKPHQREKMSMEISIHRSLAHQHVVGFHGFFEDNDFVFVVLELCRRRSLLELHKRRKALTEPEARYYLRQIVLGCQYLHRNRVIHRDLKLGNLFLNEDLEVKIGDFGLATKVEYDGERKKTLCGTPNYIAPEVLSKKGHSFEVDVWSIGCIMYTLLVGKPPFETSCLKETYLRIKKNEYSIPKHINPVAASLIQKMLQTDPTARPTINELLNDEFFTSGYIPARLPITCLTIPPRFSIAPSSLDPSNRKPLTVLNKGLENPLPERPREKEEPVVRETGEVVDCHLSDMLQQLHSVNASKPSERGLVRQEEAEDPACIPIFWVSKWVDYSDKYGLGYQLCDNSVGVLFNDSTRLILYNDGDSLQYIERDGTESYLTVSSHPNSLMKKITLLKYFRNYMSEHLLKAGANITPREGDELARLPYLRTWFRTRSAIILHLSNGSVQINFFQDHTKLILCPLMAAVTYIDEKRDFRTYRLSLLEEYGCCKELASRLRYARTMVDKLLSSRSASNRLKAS
HP1b chromo inh – inhibitors of HP1-beta chromodomain binding to methylated histone tails. AlphaScreen HP1-beta / biotin-H3K9me3 peptide binding. Potency, µM (highest dose often 114 µM), without a hit: at the top dose activity change, negative = inhibition, actives largely listed as inhibitors. 390,000 tested, 0.56% active. AID 540317; note: nearly all actives have a fitted effect of over 70% in size
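Compound inhibition of the preformed complex between 50 nM HP1-beta and 50 nM biotinylated H3K9me3 peptide was read by AlphaScreen. Buffer was PBS pH 7.4 with 0.01% Tween-20. Incubations ran 30 min at room temperature, with 10 ug/mL donor/acceptor beads.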
BAZ2B inh – BAZ2B (human) inhibition. Q9UIF8. AlphaScreen BAZ2B-H3K14Ac peptide displacement. Potency, µM (top dose mostly 114 µM), for the others: at the top dose activity change, negative = inhibition, most hits filed as inhibitors. 360,000 tested, 4.4% active; note: % is set by controls: 0 for no effect and ±100 for the full control effect; nearly all actives have a fitted effect of over 60% in size
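Protein-peptide AlphaScreen: BAZ2B 50 nM, b-H3K14Ac 50 nM, 1x PBS pH 7.4 + 0.01% Tween-20. Preincubation 30 min RT; cpd 30 min RT (top 110 uM); beads 20 min RT, light-protected.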
G9a inh – G9a (human) methyltransferase inhibition; 350,000 tested, 8.8% active; G9a H3K9 monomethylation, AlphaScreen, 2 h; Potency, µM (highest dose often 102 µM), without a hit: top-dose activity, negative = inhibition, actives largely listed as inhibitors; Q96KQ7; note: % is set by controls: 0 for no effect and ±100 for the full control effect; nearly all actives have a fitted effect of over 75% in size
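Quantitative HTS format: methyltransferase activity on a biotin-tagged H3K9 peptide is measured by AlphaScreen, using a rabbit anti-monomethyl-H3K9 antibody with streptavidin donor and anti-IgG acceptor beads. Final levels are 20 nM enzyme, 500 nM peptide, 20 uM SAM; 2 h RT.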
Active calls of the source: *; ? = inconclusive; · = no result shown; [ ] = remark or other dose. Calls come from the whole dose curve; as a rule, active = well fitted curve in the direction sought with a large enough effect; inconclusive = small, poorly fitted or top-dose-only effect, or another doubt; inactive = no such curve, though single readings can be large; an effect the other way counts as inactive or inconclusive. Potency is the fitted concentration of half-maximal effect.

SMILES	JMJD2A Tudor	Sfp inh	PLK1 PBD block	HP1b chromo inh	BAZ2B inh	G9a inh
O=C(Nc1ccc(O)c2c(=O)cc(-c3ccccc3Cl)oc12)c1cc(Cl)cc(Cl)c1	-26%	56µM*	·	24%	·	·
CC1CC(C)CN(C(=O)COC(=O)COc2ccc(C#N)cc2)C1 (stereo not given)	-1%	·	-1%	22%	·	·
Cc1nn(-c2ccccc2)c(C)c1S(=O)(=O)O	-18%	24%	-4%	22%	?	45µM*
COc1ccc(-c2ccccc2C2NC(C(=O)O)CCC2C)cc1 (stereo not given)	·	28%	·	·	·	·
O=C1c2ccccc2NC(c2cccc([N+](=O)[O-])c2)N1O (stereo not given)	-13%	-4%	-8%	29%	?	38%[0.501 µM]
O=C(O)c1ccc(-c2ncc[nH]2)cc1	20µM*	-7%	?	5%	0%	-37%
O=c1c(-c2ccc(F)cc2)[n+]([O-])c2ccccc2n1OCc1ccccn1	-20%[11.4 µM]	7%	21µM*	-9%	3%	-36%
COc1ccc(CCNC(=O)CN(c2ccccc2)S(=O)(=O)N(C)C)cc1	-8%	·	·	50%	0%	7%[59 µM]
O=C(CCCN1C(=O)/C(=C/c2ccccc2Cl)SC1=S)NNC(=O)c1ccc(Cl)cc1Cl	-14%[11.4 µM]	?	-15%	66%	-4%	37%[12.7 µM]
Cc1ccc(Cl)cc1NC(=O)C1CCN(c2nnc(C)c3c(C)n(-c4ccccc4)nc23)CC1	-12%	·	·	33%	-13%	-31%[59 µM]
CCOCCCn1c(=N)c(C(=O)NCc2cccnc2)cc2c(=O)n3cc(C)ccc3nc21	-5%	·	·	29%	-2%	-2%[59 µM]
Cc1ccc(C(=O)N2CCCC(C(=O)Nc3cccc(-c4ccc(F)cc4)c3)C2)cn1 (stereo not given)	-14%	5%	-13%	40%	-6%[57.1 µM]	-7%
Cc1ccc(C)c(N2CCN(C(=O)C3CCN(C(=O)c4cc5sccc5n4C)CC3)CC2)c1	?	·	·	-18%	25µM*	?
CCOC(=O)c1cnc(SC2CC(=O)N(c3ccc(OC)c(OC)c3)C2=O)nc1N (stereo not given)	-7%	6%	-13%	19%	13%	20µM*
CCCCNc1c(-c2cccc(-c3ccc(OC)cc3)c2)nc2ccc(C)cn12	25µM*	·	-9%	-14%	45µM*	10%[2.33 µM]
COc1ccc(C(=O)NC2CCCc3ccccc32)c(OC)c1OC (stereo not given)	7%	2%	0%	19%	7%	11%
Cc1nn(-c2ccccc2)c(Cl)c1C1C(C#N)=C(N)Oc2c1c(C)nn2-c1ccccc1 (stereo not given)	?	0%	-27%	-5%	?	·
CCC1=NN(C(=O)c2ccc(Cl)cc2)C(O)(c2ccccc2)C1 (stereo not given)	-32%	9%	-14%	16%	50µM*	·
CC(C)N1CCc2c(sc(NC(=O)c3ccc(S(=O)(=O)N4CCc5ccccc54)cc3)c2C(N)=O)C1	?	-32%	8%	3%	?	18µM*
O=C(C1=C(O)C(=O)N(Cc2ccco2)C1c1cccs1)c1cccs1 (stereo not given)	-4%[57.1 µM]	-64%	-24%	35%	?	?
CCN1CCN(c2cc(N3CCN(C(=O)c4ccco4)CC3)c3c4c(onc24)-c2ccccc2C3=O)CC1	28µM*	50µM*	40%	?	11µM*	18µM*
Cc1oc2ccc(OS(C)(=O)=O)cc2c1C(=O)OC(C)C	?	21%	19µM*	0%	5%	12%[59 µM]

Screening results: PubChem BioAssay, National Center for Advancing Translational Sciences (NCATS)
